According to PubChem BioAssay (Tox21):
Records with an inconclusive call do not appear. A call without a number means that no potency is given here. Calls of active or inactive are those of the source. Calls come from the whole dose curve; as a rule, active = well fitted curve in the direction sought with a large enough effect in the repeat runs; inconclusive = weak or mixed curves; inactive = no such curve, though single readings can be large; an effect the other way counts as inactive or inconclusive.

What was measured:
[1] = qHTS RealTime-Glo MT Cell Viability Assay in HepG2 cells - 8 hour (AID 1224873); note: nearly all actives have a fitted effect of over 55% in size; note: potency is the fitted concentration of half-maximal effect
Outline: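 Real-time viability: cells seeded at 600 per well together with NanoLuc and cell-permeant prosubstrate, compounds added after 5 h incubation. Luminescence tracked at 0, 8, 16, 24, 32 and 40 h of exposure.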

[2] = A CellTox Green Cytotoxicity Assay to monitor cytotoxicity in HEK293 cells - 24 hour (AID 1224875); note: nearly all actives have a fitted effect of over 45% in size; note: potency is the fitted concentration of half-maximal effect
Outline: (§1)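 Real-time, in one plate: 600 HEK293 cells/well with dead-cell DNA dye, pinned compound after 5 h, 37 C incubation over 40 h; viable cells give no appreciable fluorescence.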

[3] = A CellTox Green Cytotoxicity Assay to monitor cytotoxicity in HepG2 cells - 16 hour (AID 1224876); note: nearly all actives have a fitted effect of over 45% in size; note: potency is the fitted concentration of half-maximal effect
Outline: (§2)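 Cytotoxicity was tracked as dead-cell DNA fluorescence in HepG2 cells treated with test compounds at 37 C; each time-point value comes from one kinetic series spanning 0, 8, 16, 24, 32 and 40 h.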

[4] = qHTS RealTime-Glo MT Cell Viability Assay in HepG2 cells - 32 hour (AID 1224877); note: nearly all actives have a fitted effect of over 55% in size; note: potency is the fitted concentration of half-maximal effect
Outline: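 HepG2 cells were seeded at 600 cells/well together with NanoLuc luciferase and a cell-permeant prosubstrate, preincubated 5 h at 37 C/5% CO2, then pin-dosed with compounds in DMSO. Nonlytic luminescence from viable cells was read at each time point.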

[5] = A CellTox Green Cytotoxicity Assay to monitor cytotoxicity in HepG2 cells - 40 hour (AID 1224879); note: nearly all actives have a fitted effect of over 40% in size; note: potency is the fitted concentration of half-maximal effect
Outline: as §2

[6] = qHTS RealTime-Glo MT Cell Viability Assay in HEK293 cells - 0 hour (AID 1224880); note: top concentration of the series differs between compounds; nearly all actives have a fitted effect of over 45% in size
Outline: (§3)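 Kinetic, non-lysing viability readout. Seed HEK293 (600/well) with reagent, incubate 5 h at 37 C/5% CO2, pin 23 nL compound in DMSO, incubate at 37 C, read luminescence at 0, 8, 16, 24, 32, 40 h.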

[7] = A CellTox Green Cytotoxicity Assay to monitor cytotoxicity in HEK293 cells - 32 hour (AID 1224881); note: nearly all actives have a fitted effect of over 40% in size; note: potency is the fitted concentration of half-maximal effect
Outline: as §1

[8] = A CellTox Green Cytotoxicity Assay to monitor cytotoxicity in HepG2 cells - 0 hour (AID 1224882); note: nearly all actives have a fitted effect of over 35% in size
Outline: as §2

[9] = A CellTox Green Cytotoxicity Assay to monitor cytotoxicity in HepG2 cells - 24 hour (AID 1224878); note: nearly all actives have a fitted effect of over 45% in size; note: potency is the fitted concentration of half-maximal effect
Outline: as §2

[10] = qHTS RealTime-Glo MT Cell Viability Assay in HEK293 cells - 40 hour (AID 1224874); conditions: RealTime-Glo luminescence; max response: stronger effect = lower value; note: potency is the fitted concentration of half-maximal effect; nearly all actives have a fitted effect of over 50% in size
Outline: as §3

Row | Compound | Potency [1] | Potency [2] | Potency [3] | Potency [4] | Potency [5] | Potency [6] | Potency [7] | Potency [8] | Potency [9] | Potency [10]
1 | OCCN1CN(CCO)CN(CCO)C1 | inactive | inactive | inactive | inactive | inactive | inactive | inactive | inactive | – | –
2 | Cc1ccc(N)cc1O | inactive | – | – | inactive | – | inactive | – | inactive | – | –
3 | CCN(CC)CCOC(=O)C1(C2CCCCC2)CCCCC1 | inactive | 23.9 µM (active) | – | inactive | 23.9 µM (active) | – | 23.9 µM (active) | inactive | 23.9 µM (active) | –
4 | CN1CCN(C2Cc3ccccc3Sc3ccc(Cl)cc32)CC1 (centres undefined) | – | 21.3 µM (active) | 26.8 µM (active) | 23.9 µM (active) | 23.9 µM (active) | inactive | 21.3 µM (active) | inactive | 23.9 µM (active) | 23.9 µM (active)
5 | CCCC(=O)OCC(COC(=O)CCC)OC(=O)CCC | inactive | – | inactive | inactive | inactive | inactive | inactive | inactive | – | –
6 | CC(C)OC(=O)c1cc(C(=O)OC(C)C)cc([N+](=O)[O-])c1 | inactive | – | inactive | inactive | inactive | inactive | – | inactive | – | –
7 | C[C@]12CC[C@H]3C(=CCc4cc(O)ccc43)[C@@H]1CCC2=O | – | inactive | inactive | inactive | – | inactive | inactive | inactive | inactive | 43.6 µM (active)
8 | CCN(CC)CCCN(c1ccccc1)C1Cc2ccccc2C1 | inactive | inactive | – | inactive | 23.9 µM (active) | – | inactive | inactive | 23.9 µM (active) | –
9 | CCCSS/C(CCO)=C(\C)N(C=O)Cc1cnc(C)nc1N | inactive | inactive | – | – | 26.8 µM (active) | inactive | inactive | inactive | – | –
10 | CCN(CC)CCOc1ccc(C(O)(Cc2ccc(Cl)cc2)c2ccc(C)cc2)cc1 (centres undefined) | – | 23.9 µM (active) | 23.9 µM (active) | 19 µM (active) | 15.1 µM (active) | inactive | 23.9 µM (active) | inactive | 21.3 µM (active) | 10.7 µM (active)
11 | CC(C)c1cccc(C(C)C)c1N1C(=O)c2ccc(O)cc2C1=O | 43.6 µM (active) | – | 24.5 µM (active) | 43.6 µM (active) | 24.5 µM (active) | inactive | – | inactive | 24.5 µM (active) | –
12 | CC=O | – | 57.5 µM (active) | 57.5 µM (active) | 45.7 µM (active) | 25.7 µM (active) | inactive | 51.3 µM (active) | inactive | 45.7 µM (active) | 0.324 µM (active)
13 | Oc1ccc(-c2ccc(O)cc2)cc1 | inactive | – | inactive | inactive | inactive | inactive | inactive | inactive | inactive | –
14 | COc1cccc(CCc2ccccc2OCC(CN(C)C)OC(=O)CCC(=O)O)c1 (centres undefined) | inactive | inactive | – | inactive | 26.8 µM (active) | inactive | inactive | inactive | – | –
15 | O=C(NO)c1ccccc1 | inactive | – | – | inactive | – | inactive | – | inactive | – | –
16 | CC(CN(C)C)CN1c2ccccc2CCc2ccccc21 (centres undefined) | inactive | inactive | – | inactive | 23.9 µM (active) | inactive | inactive | inactive | – | –
17 | CCOB(OCC)OCC | inactive | inactive | – | inactive | – | – | inactive | inactive | – | –
18 | CN(C)CCOC(c1ccccc1)c1ccccc1 (tested in a mixture with another compound) | inactive | inactive | inactive | inactive | – | inactive | inactive | inactive | inactive | –
19 | COc1ccc(-n2nc(CCC(=O)N(C)O)cc2-c2ccc(Cl)cc2)cc1 | inactive | – | inactive | inactive | – | inactive | inactive | inactive | – | –
20 | CN(Cc1cc(Br)cc(Br)c1N)C1CCCCC1 | inactive | – | 19 µM (active) | inactive | – | inactive | – | inactive | 21.3 µM (active) | –
21 | CCC(C)c1cc([N+](=O)[O-])cc([N+](=O)[O-])c1OC(=O)OC(C)C (centres undefined) | 43.6 µM (active) | – | inactive | – | – | inactive | inactive | inactive | – | –
22 | COc1ccccc1OCCNCC(O)COc1cccc2[nH]c3ccccc3c12 (centres undefined) | – | inactive | 23.9 µM (active) | 23.9 µM (active) | 23.9 µM (active) | inactive | – | inactive | 26.8 µM (active) | 10.7 µM (active)
23 | CC(=O)c1ccccc1N | inactive | – | inactive | inactive | inactive | inactive | inactive | inactive | inactive | –
